“And” between values parts separate entries of the source, which are not always exact repeats. Equal entries are not always repeated. Compounds without any hit were thinned out: in the full panel of roughly 83,000, 20% have a hit.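 Assay: single dose, 48 h. Readout: percent growth (0 = no net growth; negative = cell death). Active: <10.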 The source made the active and inactive calls.
Experiments:
Test in all cases: NCI-60 one-dose screen, 48 h (100 = growth as untreated, 0 = no growth, -100 = all killed)
Settings in all cases: 10 µM unless noted
NCI-H23 lung = system: NCI-H23 lung
NCI-H226 lung = system: NCI-H226 lung
NCI-H322M lung = system: NCI-H322M lung
HOP-62 NSCLC = system: HOP-62 NSCLC
NCI-H460 lung = system: NCI-H460 lung
HOP-92 NSCLC = system: HOP-92 NSCLC
NCI-H522 lung = system: NCI-H522 lung
A549/ATCC NSCLC = system: A549/ATCC NSCLC
786-0 renal = system: 786-0 renal
COLO 205 colon = system: COLO 205 colon

Measured: growth

CC(C)(C)C1CCC(=NO)CC1 (stereo not given)
inactive: NCI-H23 lung 95.5% | NCI-H226 lung 99.9% | NCI-H322M lung 106% | HOP-62 NSCLC 95.9% | NCI-H460 lung 99.6% | HOP-92 NSCLC 71.4% | NCI-H522 lung 92.5% | A549/ATCC NSCLC 91.6% | 786-0 renal 94.5% | COLO 205 colon 117%

CCN(CC)Cc1cc2[nH]c3c4ccc(Cl)cc4ncc3c2cc1OC
active: COLO 205 colon -16.9% and 1.13%
inactive: NCI-H23 lung 68.4% | NCI-H226 lung 84.1% and 93.4% | NCI-H322M lung 93.2% and 87.2% | HOP-62 NSCLC 80.7% and 87.9% | HOP-92 NSCLC 60.6% and 78% | NCI-H522 lung 244% and 12.6% | A549/ATCC NSCLC 19.6% and 44.1% | 786-0 renal 81% and 86.3%
0.598% (active) and 14% (inactive): NCI-H460 lung

CCOC(=O)CN1CCC(C(=O)OCC)CC1
inactive: NCI-H23 lung 102% | NCI-H226 lung 107% | NCI-H322M lung 124% | HOP-62 NSCLC 98.9% | NCI-H460 lung 108% | HOP-92 NSCLC 92.3% | NCI-H522 lung 96.1% | A549/ATCC NSCLC 103% | 786-0 renal 109% | COLO 205 colon 112%

C/C(=C\c1ccccc1)C(O)C(=O)c1nc2ccc([N+](=O)[O-])cc2[nH]c1=O (stereo not given)
inactive: NCI-H23 lung 104% | NCI-H226 lung 88% | NCI-H322M lung 90.3% | HOP-62 NSCLC 81.4% | NCI-H460 lung 94.7% | HOP-92 NSCLC 78.9% | NCI-H522 lung 48.1% | A549/ATCC NSCLC 85.7% | 786-0 renal 101% | COLO 205 colon 111%

N=C(N)N1CCc2ccccc2C1
inactive: NCI-H23 lung 87.2% and 106% | NCI-H226 lung 97.6% and 108% | NCI-H322M lung 98.6% and 116% | HOP-62 NSCLC 93.1% and 96.8% | NCI-H460 lung 103% and 95.5% | HOP-92 NSCLC 156% | NCI-H522 lung 83.9% and 118% | A549/ATCC NSCLC 81.9% and 96.9% | 786-0 renal 87.5% and 112% | COLO 205 colon 100% and 106%

COC(=O)c1nc(=S)[nH]c(C(=O)OC)c1C(=O)c1ccccc1
inactive: NCI-H23 lung 101% | NCI-H226 lung 90.2% | NCI-H322M lung 106% | HOP-62 NSCLC 113% | NCI-H460 lung 114% | HOP-92 NSCLC 92% | NCI-H522 lung 103% | A549/ATCC NSCLC 112% | 786-0 renal 120% | COLO 205 colon 119%

CCCC(=O)Oc1ccc(CC)cc1
inactive: NCI-H23 lung 96.5% | NCI-H226 lung 110% | NCI-H322M lung 106% | HOP-62 NSCLC 98.9% | NCI-H460 lung 105% | HOP-92 NSCLC 115% | NCI-H522 lung 93% | A549/ATCC NSCLC 101% | 786-0 renal 99.7% | COLO 205 colon 104%

CC1CC(O)CC(C)(C)C1.CC1CC(O)CC(C)(C)C1.CC1CC(O)CC(C)(C)C1.CC1CC(O)CC(C)(C)C1.[Ti] (stereo not given)
inactive: NCI-H23 lung 104% | NCI-H226 lung 97.2% | NCI-H322M lung 105% | HOP-62 NSCLC 103% | NCI-H460 lung 109% | HOP-92 NSCLC 99.2% | NCI-H522 lung 112% | A549/ATCC NSCLC 92.6% | 786-0 renal 107% | COLO 205 colon 108%

O=C(O)Cc1cc(=O)[nH]n(-c2ccccc2)c1=O
inactive: NCI-H23 lung 108% | NCI-H226 lung 98.1% | NCI-H322M lung 109% | HOP-62 NSCLC 106% | NCI-H460 lung 109% | HOP-92 NSCLC 98% | NCI-H522 lung 95.4% | A549/ATCC NSCLC 95.6% | 786-0 renal 108% | COLO 205 colon 110%

Cc1cc2nc3ccc(=[N+](C)C)cc-3sc2cc1N
0.425% (active) and 42.7% (inactive): HOP-62 NSCLC
inactive: NCI-H23 lung 21.7% | NCI-H226 lung 43.3% and 58.9% | NCI-H322M lung 22.6% and 38.3% | 786-0 renal 39.4% and 35.9%
active: NCI-H460 lung 6.67% and 7.84% | A549/ATCC NSCLC 6.81% and 7.05% | COLO 205 colon -68.6% and -23.5%
-55.4% (active) and 13% (inactive): NCI-H522 lung
43.1% (inactive) and 8.68% (active): HOP-92 NSCLC

CCN(CC)CCNC(=O)c1ccc(NCN2C(=O)NC(c3ccccc3)(c3ccccc3)C2=O)cc1
inactive: NCI-H23 lung 97.1% and 103% | NCI-H226 lung 95.6% and 100% | NCI-H322M lung 112% and 106% | HOP-62 NSCLC 116% and 99.7% | NCI-H460 lung 101% and 114% | HOP-92 NSCLC 86.2% and 105% | NCI-H522 lung 108% and 106% | A549/ATCC NSCLC 95.3% and 107% | 786-0 renal 101% and 115% | COLO 205 colon 124% and 103%

Cc1onc(-c2c(F)cccc2Cl)c1-c1ncc(-c2ccc(Cl)cc2)o1
inactive: NCI-H23 lung 67% and 42.5% | NCI-H226 lung 76.9% and 58.4% | NCI-H322M lung 104% and 57% | HOP-62 NSCLC 78% and 53.4% | HOP-92 NSCLC 34.2% and 73% | NCI-H522 lung 35.1% | A549/ATCC NSCLC 53.1% and 41.4% | 786-0 renal 73.9% and 31.6% | COLO 205 colon 53.5% and 43.6%
29.6% (inactive) and 3.17% (active): NCI-H460 lung

S=c1nn[nH]n1C1CCCCC1
inactive: NCI-H23 lung 111% | NCI-H226 lung 102% | NCI-H322M lung 102% | HOP-62 NSCLC 126% | NCI-H460 lung 95.7% | HOP-92 NSCLC 93.2% | NCI-H522 lung 117% | A549/ATCC NSCLC 106% | 786-0 renal 99.7% | COLO 205 colon 123%

COc1ccc(/C=N/NC(N)=S)cc1
inactive: NCI-H23 lung 89.2% | NCI-H226 lung 105% | NCI-H322M lung 103% | HOP-62 NSCLC 93.4% | NCI-H460 lung 103% | HOP-92 NSCLC 68.4% | NCI-H522 lung 89.4% | A549/ATCC NSCLC 82.1% | 786-0 renal 98.3% | COLO 205 colon 106%

CCNCc1ccccc1
inactive: NCI-H23 lung 91.4% | NCI-H226 lung 100% | NCI-H322M lung 100% | HOP-62 NSCLC 102% | NCI-H460 lung 109% | HOP-92 NSCLC 113% | NCI-H522 lung 102% | A549/ATCC NSCLC 102% | 786-0 renal 103% | COLO 205 colon 107%

CN(C)C(=N)N=C(N)N
inactive: NCI-H23 lung 100% and 120% | NCI-H226 lung 110% and 133% | NCI-H322M lung 107% and 154% | HOP-62 NSCLC 95.5% and 99.5% | NCI-H460 lung 113% and 125% | HOP-92 NSCLC 114% and 122% | NCI-H522 lung 64.1% and 166% | A549/ATCC NSCLC 99.8% and 118% | 786-0 renal 103% and 101% | COLO 205 colon 135%

CCOC(=O)C(N)Cc1cc(I)c(O)c(I)c1 (stereo not given)
inactive: NCI-H23 lung 99.5% and 102% | NCI-H226 lung 91.6% and 96.6% | NCI-H322M lung 113% and 106% | HOP-62 NSCLC 106% and 113% | NCI-H460 lung 109% and 115% | NCI-H522 lung 108% and 90.7% | A549/ATCC NSCLC 107% and 101% | 786-0 renal 99.7% and 105% | COLO 205 colon 108% and 110%
102% (inactive) and -3.49% (active): HOP-92 NSCLC

CC(C)(C(=O)c1cccnc1)c1cccnc1
inactive: NCI-H23 lung 107% and 133% | NCI-H226 lung 96.6% and 89.7% | NCI-H322M lung 92% and 103% | HOP-62 NSCLC 109% and 103% | NCI-H460 lung 103% and 101% | HOP-92 NSCLC 89.3% | NCI-H522 lung 93.5% and 100% | A549/ATCC NSCLC 86.5% and 108% | 786-0 renal 103% and 99.5% | COLO 205 colon 113% and 117%

OC(CC(c1ccccc1)c1cccc2ccccc12)(c1ccccc1)c1ccccc1 (stereo not given)
inactive: NCI-H23 lung 76.2% and 71.1% | NCI-H226 lung 77.9% and 79.1% | NCI-H322M lung 97.5% and 105% | HOP-62 NSCLC 94.6% and 97% | NCI-H460 lung 89.2% and 91.4% | HOP-92 NSCLC 49.5% and 58.4% | NCI-H522 lung 47.9% and 62.7% | A549/ATCC NSCLC 73.7% and 79.1% | 786-0 renal 85.7% and 79.7% | COLO 205 colon 90.3% and 92.4%

COc1cc(NCCCCCNC(C)C)c2ncccc2c1
inactive: NCI-H23 lung 104% and 90.3% | NCI-H226 lung 90.5% and 94% | NCI-H322M lung 82.7% and 104% | HOP-62 NSCLC 87.3% and 92.5% | NCI-H460 lung 103% and 117% | HOP-92 NSCLC 82.5% | NCI-H522 lung 92.2% and 42% | A549/ATCC NSCLC 101% and 94.7% | 786-0 renal 94.4% and 89.3% | COLO 205 colon 91.7% and 87.9%
